# From PubChem BioAssay (NCI)
# Compounds without any hit were thinned out: in the full panel of roughly 79,000, 15% have a hit. Values without a mark were called inactive. Calls of active or inactive are those of the source. No stated cut-off is given here; in the data, active means growth inhibition above about 70%; inactive means the rest.
# Assays:
# [1] = NCI Yeast Anticancer Drug Screen. Data for the rad52 strain (AID 147);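 further: 0% = growth of vehicle-treated control cultures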; details: S. cerevisiae rad52 mutant growth inhibition, hits give high values
# In short: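 The repair-mutant yeast strain was incubated with compounds, then growth was read and inhibition derived relative to vehicle.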
# [2] = NCI Yeast Anticancer Drug Screen. Data for the wt1 strain (AID 149);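 further: 0% = growth of vehicle-treated wt1 cultures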; details: S. cerevisiae wt1 strain (SPY 50644) growth inhibition, hits give high values
# In short: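 wt1 strain grown with compound or vehicle; inhibition taken from the growth difference.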
# [3] = NCI Yeast Anticancer Drug Screen. Data for the rad50EPP+ strain (AID 151);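 further: 0% = growth of vehicle-treated control cultures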; details: S. cerevisiae rad50 mutant strain, hits give high values
# In short: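 Vehicle-normalised growth inhibition; rad50EPP+ yeast strain, altered in DNA damage repair, compound-treated.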
# [4] = NCI Yeast Anticancer Drug Screen. Data for the mgt1 strain (AID 153); details: S. cerevisiae mgt1 mutant growth inhibition, hits give high values
# In short: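 Vehicle-normalized growth inhibition is determined in mgt1 yeast, a strain selected for a defined alteration in DNA repair or cell cycle control.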
# [5] = NCI Yeast Anticancer Drug Screen. Data for the rad50 strain (AID 155);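 further: 0% = growth of vehicle-only cultures of the same strain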; details: S. cerevisiae rad50 strain growth inhibition, hits give high values
# In short: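 DNA repair mutant yeast, compound exposure, growth read-out; inhibition is taken relative to vehicle.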
# [6] = NCI Yeast Anticancer Drug Screen. Data for the mec2-1 strain (AID 157); details: S. cerevisiae mec2-1 strain, hits give high values
# In short: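 Mutant yeast (mec2-1) grown with compound; growth inhibition relative to vehicle control reported.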
# [7] = NCI Yeast Anticancer Drug Screen. Data for the rad14 strain (AID 159);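 further: 0% = growth of vehicle-treated control cultures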; details: S. cerevisiae rad14 strain growth inhibition, hits give high values
# In short: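 DNA repair-defective yeast, compound-exposed; % growth inhibition derived by comparison with vehicle-treated controls.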
# [8] = NCI Yeast Anticancer Drug Screen. Data for the sgs1 mgt1 strain (AID 161);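 further: 0% = growth of cultures given vehicle only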; details: S. cerevisiae sgs1 mgt1 strain, hits give high values
# In short: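 Yeast cells carrying a defined DNA-repair defect were exposed to test compounds. Growth inhibition was measured relative to vehicle-treated controls.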
# [9] = NCI Yeast Anticancer Drug Screen. Data for the CLN2oe strain (AID 163);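 further: 0% = growth of vehicle-only control cultures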; details: S. cerevisiae CLN2oe strain, hits give high values
# In short: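 Compounds are applied to yeast harbouring a defined cell-cycle control change; reduced growth compared with vehicle-treated controls gives the value.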
# [10] = NCI Yeast Anticancer Drug Screen. Data for the cln2 rad14 strain (AID 165);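 further: 0% = growth equal to vehicle treated cultures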; details: S. cerevisiae cln2 rad14 strain, hits give high values
# In short: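 Readout is yeast growth inhibition versus vehicle-treated controls, using a strain with cln2 and rad14 alterations exposed to compound.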
# [11] = NCI Yeast Anticancer Drug Screen. Data for the bub3 strain (AID 167); details: S. cerevisiae bub3 mutant strain, hits give high values
# In short: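 In this screen, a yeast mutant lacking normal mitotic checkpoint function is challenged with compound. Relative growth versus vehicle gives the inhibition value.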
# [12] = NCI Yeast Anticancer Drug Screen. Data for the wt2 strain (AID 169);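 further: 0% = growth of vehicle-treated yeast cultures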; details: S. cerevisiae wt2 strain growth inhibition, hits give high values
# In short: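 Against vehicle-treated controls, the growth of yeast exposed to each compound was compared, and the inhibition was recorded.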
# [13] = NCI Yeast Anticancer Drug Screen. Data for the mlh1 strain (AID 171);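 further: 0% = growth of vehicle-treated control cultures of the same strain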; details: S. cerevisiae mlh1 strain growth inhibition, hits give high values
# In short: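 Measured: yeast growth. Reference: vehicle-treated controls. Organism: strain with a defined alteration affecting DNA damage repair or cell cycle control, treated with compound.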
# [14] = NCI Yeast Anticancer Drug Screen. Data for the sgs1 strain (AID 173);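 further: 0% = growth of vehicle-only control cultures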; details: S. cerevisiae sgs1 mutant, hits give high values
# In short: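 Each compound was added to cultures of the altered yeast strain. Growth was recorded, and inhibition was derived by comparison with vehicle controls.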
# [15] = NCI Yeast Anticancer Drug Screen. Data for the mlh1 rad18 strain (AID 175); details: S. cerevisiae mlh1 rad18 strain growth inhibition, hits give high values
# In short: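 Genetically defined yeast (DNA repair-deficient) exposed to compounds; growth inhibition determined relative to vehicle.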
# [16] = NCI Yeast Anticancer Drug Screen. Data for the rad18 strain (AID 177); details: S. cerevisiae rad18 mutant growth inhibition, hits give high values
# In short: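 Vehicle-treated cultures served as the baseline for scoring compound-induced growth inhibition in DNA-repair-mutant yeast.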
# [17] = at 5.0 µM (retest, dose inferred, filed as 0.5)
# [18] = at 50.0 µM (retest, dose inferred, filed as 5.0)
smiles,measurement,setting,value
O=C1C=CC(=O)C1(Br)Br,growth inhibition,[1]; at 1.2 µM,7%
same,growth inhibition,[1]; at 3.7 µM,24%
same,growth inhibition,[1]; at 11.0 µM,62%
same,growth inhibition,[1]; at 33.0 µM,95% (active)
same,growth inhibition,[1]; at 100.0 µM,99% (active)
same,growth inhibition,[2]; at 1.2 µM,-1%
same,growth inhibition,[2]; at 3.7 µM,0%
same,growth inhibition,[2]; at 11.0 µM,8%
same,growth inhibition,[2]; at 33.0 µM,66%
same,growth inhibition,[2]; at 100.0 µM,99% (active)
same,growth inhibition,[3]; at 1.2 µM,2%
same,growth inhibition,[3]; at 3.7 µM,15%
same,growth inhibition,[3]; at 11.0 µM,33%
same,growth inhibition,[3]; at 33.0 µM,71% (active)
same,growth inhibition,[3]; at 100.0 µM,99% (active)
same,growth inhibition,[4]; at 1.2 µM,1%
same,growth inhibition,[4]; at 3.7 µM,-4%
same,growth inhibition,[4]; at 11.0 µM,25%
same,growth inhibition,[4]; at 33.0 µM,91% (active)
same,growth inhibition,[4]; at 100.0 µM,99% (active)
same,growth inhibition,[5]; at 1.2 µM,4%
same,growth inhibition,[5]; at 3.7 µM,24%
same,growth inhibition,[5]; [17],21%
same,growth inhibition,[5]; at 11.0 µM,65%
same,growth inhibition,[5]; at 33.0 µM,94% (active)
same,growth inhibition,[5]; [18],99% (active)
same,growth inhibition,[5]; at 50.0 µM,99.6% (active)
same,growth inhibition,[5]; at 100.0 µM,99% (active)
same,growth inhibition,[6]; at 1.2 µM,1%
same,growth inhibition,[6]; at 3.7 µM,5%
same,growth inhibition,[6]; [17],3%
same,growth inhibition,[6]; at 11.0 µM,23%
same,growth inhibition,[6]; at 33.0 µM,77% (active)
same,growth inhibition,[6]; [18],100% (active)
same,growth inhibition,[6]; at 50.0 µM,99.8% (active)
same,growth inhibition,[6]; at 100.0 µM,99% (active)
same,growth inhibition,[7]; at 1.2 µM,1%
same,growth inhibition,[7]; at 3.7 µM,13%
same,growth inhibition,[7]; at 11.0 µM,28%
same,growth inhibition,[7]; at 33.0 µM,88% (active)
same,growth inhibition,[7]; at 100.0 µM,99% (active)
same,growth inhibition,[8]; [17],54%
same,growth inhibition,[8]; [18],99% (active)
same,growth inhibition,[8]; at 50.0 µM,99.2% (active)
same,growth inhibition,[9]; at 1.2 µM,-5%
same,growth inhibition,[9]; at 3.7 µM,3%
same,growth inhibition,[9]; at 11.0 µM,18%
same,growth inhibition,[9]; at 33.0 µM,75% (active)
same,growth inhibition,[9]; at 100.0 µM,98% (active)
same,growth inhibition,[10]; [17],11%
same,growth inhibition,[10]; [18],99% (active)
same,growth inhibition,[10]; at 50.0 µM,99.2% (active)
same,growth inhibition,[11]; at 1.2 µM,3%
same,growth inhibition,[11]; at 3.7 µM,3%
same,growth inhibition,[11]; [17],28%
same,growth inhibition,[11]; at 11.0 µM,18%
same,growth inhibition,[11]; at 33.0 µM,95% (active)
same,growth inhibition,[11]; [18],99% (active)
same,growth inhibition,[11]; at 50.0 µM,99.4% (active)
same,growth inhibition,[11]; at 100.0 µM,99% (active)
same,growth inhibition,[12]; at 1.2 µM,-4%
same,growth inhibition,[12]; at 3.7 µM,-4%
same,growth inhibition,[12]; at 11.0 µM,24%
same,growth inhibition,[12]; at 33.0 µM,97% (active)
same,growth inhibition,[12]; at 100.0 µM,99% (active)
same,growth inhibition,[13]; at 1.2 µM,1%
same,growth inhibition,[13]; at 3.7 µM,11%
same,growth inhibition,[13]; at 11.0 µM,36%
same,growth inhibition,[13]; at 33.0 µM,95% (active)
same,growth inhibition,[13]; at 100.0 µM,99% (active)
same,growth inhibition,[14]; at 1.2 µM,-13%
same,growth inhibition,[14]; at 3.7 µM,-14%
same,growth inhibition,[14]; at 11.0 µM,75% (active)
same,growth inhibition,[14]; at 33.0 µM,99% (active)
same,growth inhibition,[14]; at 100.0 µM,99% (active)
same,growth inhibition,[15]; [17],78% (active)
same,growth inhibition,[15]; [18],99% (active)
same,growth inhibition,[15]; at 50.0 µM,99.2% (active)
same,growth inhibition,[16]; at 1.2 µM,15%
same,growth inhibition,[16]; at 3.7 µM,40%
same,growth inhibition,[16]; at 11.0 µM,77% (active)
same,growth inhibition,[16]; at 33.0 µM,95% (active)
same,growth inhibition,[16]; at 100.0 µM,99% (active)
CCCN(CCC)c1c([N+](=O)[O-])cc(S(N)(=O)=O)cc1[N+](=O)[O-],growth inhibition,[1]; at 1.2 µM,8%
same,growth inhibition,[1]; at 3.7 µM,25%
same,growth inhibition,[1]; at 11.0 µM,28%
same,growth inhibition,[1]; at 33.0 µM,60%
same,growth inhibition,[1]; at 100.0 µM,23%
same,growth inhibition,[2]; at 1.2 µM,10%
same,growth inhibition,[2]; at 3.7 µM,6%
same,growth inhibition,[2]; at 11.0 µM,18%
same,growth inhibition,[2]; at 33.0 µM,19%
same,growth inhibition,[2]; at 100.0 µM,7%
same,growth inhibition,[3]; at 1.2 µM,-23%
same,growth inhibition,[3]; at 3.7 µM,-33%
same,growth inhibition,[3]; at 11.0 µM,-31%
same,growth inhibition,[3]; at 33.0 µM,-23%
same,growth inhibition,[3]; at 100.0 µM,-22%
same,growth inhibition,[4]; at 1.2 µM,-1%
same,growth inhibition,[4]; at 3.7 µM,0%
same,growth inhibition,[4]; at 11.0 µM,-11%
same,growth inhibition,[4]; at 33.0 µM,25%
same,growth inhibition,[4]; at 100.0 µM,-2%
same,growth inhibition,[5]; at 1.2 µM,14%
same,growth inhibition,[5]; at 3.7 µM,12%
same,growth inhibition,[5]; [17],-5%
same,growth inhibition,[5]; at 11.0 µM,33%
same,growth inhibition,[5]; at 33.0 µM,44%
same,growth inhibition,[5]; [18],26%
same,growth inhibition,[5]; at 50.0 µM,63.4%
same,growth inhibition,[5]; at 100.0 µM,15%
same,growth inhibition,[6]; at 1.2 µM,-7%
same,growth inhibition,[6]; at 3.7 µM,0%
same,growth inhibition,[6]; [17],-13%
same,growth inhibition,[6]; at 11.0 µM,-25%
same,growth inhibition,[6]; at 33.0 µM,32%
same,growth inhibition,[6]; [18],15%
same,growth inhibition,[6]; at 50.0 µM,51.8%
same,growth inhibition,[6]; at 100.0 µM,-2%
same,growth inhibition,[7]; at 1.2 µM,-11%
same,growth inhibition,[7]; at 3.7 µM,-18%
same,growth inhibition,[7]; at 11.0 µM,-24%
same,growth inhibition,[7]; at 33.0 µM,29%
same,growth inhibition,[7]; at 100.0 µM,-2%
same,growth inhibition,[8]; [17],-11%
same,growth inhibition,[8]; [18],35%
same,growth inhibition,[8]; at 50.0 µM,47.7%
same,growth inhibition,[9]; at 1.2 µM,-11%
same,growth inhibition,[9]; at 3.7 µM,-3%
same,growth inhibition,[9]; at 11.0 µM,-4%
same,growth inhibition,[9]; at 33.0 µM,30%
same,growth inhibition,[9]; at 100.0 µM,2%
same,growth inhibition,[10]; [17],2%
same,growth inhibition,[10]; [18],73% (active)
same,growth inhibition,[10]; at 50.0 µM,85.3% (active)
same,growth inhibition,[11]; at 1.2 µM,-13%
same,growth inhibition,[11]; at 3.7 µM,-22%
same,growth inhibition,[11]; [17],4%
same,growth inhibition,[11]; at 11.0 µM,-17%
same,growth inhibition,[11]; at 33.0 µM,32%
same,growth inhibition,[11]; [18],80% (active)
same,growth inhibition,[11]; at 50.0 µM,89.5% (active)
same,growth inhibition,[11]; at 100.0 µM,-9%
same,growth inhibition,[12]; at 1.2 µM,-6%
same,growth inhibition,[12]; at 3.7 µM,-2%
same,growth inhibition,[12]; at 11.0 µM,-7%
same,growth inhibition,[12]; at 33.0 µM,3%
same,growth inhibition,[12]; at 100.0 µM,-2%
same,growth inhibition,[13]; at 1.2 µM,-27%
same,growth inhibition,[13]; at 3.7 µM,-28%
same,growth inhibition,[13]; at 11.0 µM,-16%
same,growth inhibition,[13]; at 33.0 µM,31%
same,growth inhibition,[13]; at 100.0 µM,-6%
same,growth inhibition,[14]; at 1.2 µM,3%
same,growth inhibition,[14]; at 3.7 µM,10%
same,growth inhibition,[14]; at 11.0 µM,16%
same,growth inhibition,[14]; at 33.0 µM,30%
same,growth inhibition,[14]; at 100.0 µM,6%
same,growth inhibition,[15]; [17],9%
same,growth inhibition,[15]; [18],70% (active)
same,growth inhibition,[15]; at 50.0 µM,72.9% (active)
same,growth inhibition,[16]; at 1.2 µM,-8%
same,growth inhibition,[16]; at 3.7 µM,-1%
same,growth inhibition,[16]; at 11.0 µM,6%
same,growth inhibition,[16]; at 33.0 µM,50%
same,growth inhibition,[16]; at 100.0 µM,0%
